In PubChem BioAssay AID1379 (National Center for Advancing Translational Sciences (NCATS), 2008):
The whole screen tested about 200,000 compounds, of which about 560 (0.28%) were called active. The sample holds actives, similar compounds and a random draw of the others, so the mix is not that of the screen. A number with no mark means an inactive call. Calls follow the shape of the dose curve; as a rule, active = well fitted inhibition curve with a large enough effect; inconclusive = small, poorly fitted or top-dose-only effect; inactive = flat fitted curve, though single readings scatter.

biological target: Luciferin 4-monooxygenase (Photuris pensylvanica) (UniProt Q27757); experiment: Counterscreen for Luciferase (Kinase-Glo TM) Inhibition; conditions: ATP luminescence, 8 min; series mostly up to 38.3 µM; activity change, negative = inhibition: at the top concentration; also: nearly all actives have a fitted effect of over 60% in size
Method: NCGC Assay Overview: NIH Molecular Libraries Screening Centers Network [MLSCN] NIH Chemical Genomics Center [NCGC] MLSCN Grant: None Luciferase (Kinase-Glo, Promega Corporation) was assayed for its ability to generate light using ATP and luciferin as substrates. The ATP concentration in the assay (10 uM) was within the linear range of enzyme activity for the assay conditions used.
NCGC Assay Protocol Summary: Four uL of substrate mix (final concentration, 50 mM imidazole pH 7.2, 50 mM KCl, 7 mM MgCl2, 10 uM ATP, 0.01% Tween 20, 0.05% BSA) was dispensed into white 1536 well plates. Twenty-three nL of compound was delivered by a pin tool and 2 uL of luciferase detection mix (Kinase-Glo, Promega)) was added. Following 8-minute incubation at ambient temperature, luminescence was measured by a ViewLux (Perkin Elmer) at 5 seconds exposure/plate.
% is scaled to controls: 0 for no effect and ±100 for the full control effect; potency is read from the fitted curve at half-maximal effect.

SMILES | activity change, negative = inhibition | Potency
CCOC(=O)C1=C(C)c2ccccc2OC1C(=O)OCC (stereo unspecified) | 2.5% [at 39.9 µM] | –
Cc1ccsc1/C=C1\SC(N2CCOCC2)=NC1=O | – | 12.6 µM (active)
CC1(OC(=O)C2CCCC2)C(=O)C=C2C=C(c3ccc(C#N)cc3)OC=C2C1=O (stereo unspecified) | -2.28% | –
COc1ccc(-c2c(C)cc3oc(=O)cc(-c4ccccc4)c3c2C)cc1C=O | 4.99% [at 39.9 µM] | –
COC(=O)C1=C(C(=O)OC)[C@@H]2Nc3ccccc3[C@@]23C[C@@H](C(=O)OC)N(S(=O)(=O)c2ccc([N+](=O)[O-])cc2)C3=N1 | -3.38% [at 7.66 µM] | –
O=C(Cc1cccs1)Nc1nnc(C2CC2)s1 | -2.54% | –
COc1ccc(/C=C2\CCc3ccccc3C2=O)c(OC)c1OC | 0.525% | –
COc1cc(/C=C/CO)cc(OC)c1O[C@@H]1O[C@H](CO)[C@@H](O)[C@H](O)[C@H]1O | 1.26% | –
CC/C=C\C/C=C\C/C=C\C/C=C\C/C=C\C/C=C\CCC(=O)NC(C)C(=O)O (stereo unspecified) | 1.38% | –
COc1cccc(C(=O)Nc2ccc(N3CCCC3)cc2)c1 | – | 4.47 µM (active)
Cc1ccc(-c2cn3cc([N+](=O)[O-])ccc3n2)cc1 | -24.6% | –
CCOC(=O)C1=C(C(=O)OCC)C(C(=O)OCC)N(S(=O)(=O)C(F)(F)F)c2ccccc21 (stereo unspecified) | 4.1% [at 39.9 µM] | –
COc1cc(NC(=O)c2ccc3c(c2)OCO3)ccc1NC(=O)c1cccs1 | -5.78% | –
CCC1C/C(=C/c2cccs2)C(=O)/C(=C/c2cccs2)C1 (stereo unspecified) | 1.29% | –
C=CCOC(=O)NC(c1ccc(F)c(F)c1)C(C(=O)COC)C(=O)OC (stereo unspecified) | inactive | –
COc1ccc2c(c1)O[C@@H](c1ccc3c(c1)OCO3)[C@H](OC(=O)NCCc1ccc(OC)c(OC)c1)C2=O | 0.102% | –
CCN1C(=O)N[C@@H](c2ccccc2)C(C(=O)OC)=C1C | -0.704% [at 7.66 µM] | –
CCCCC/C=C\C/C=C\CCCCCCCCCC(=O)NCC(=O)O | -0.368% | –
COC(=O)C(C(=O)OC)C1c2ccccc2C=C(C2CC2)N1C(=O)OC (stereo unspecified) | inactive | –
Cc1cn(C2OC[C@@H](O)[C@@H]2CO)c(=O)[nH]c1=O (stereo partly specified) | 1.72% | –
COC(=O)C1(C(C)=O)CC2=CC[C@H]3C(=O)N(c4ccccc4)C(=O)[C@H]3[C@@H]2Cc2ccccc2[C@@H]1C[N+](=O)[O-] (stereo partly specified) | inactive | –

SMILES | activity change, negative = inhibition | Potency
Cc1cc2oc(=O)cc(-c3ccccc3)c2c(C)c1/C=C/c1ccc(F)cc1 | 1.11% [at 39.9 µM] | –
CCOC(=O)C(C)Sc1nc2ccccc2c(=O)n1CC1CCCCC1 (stereo unspecified) | -1.71% | –
Cc1cc(C(=O)N/N=C/c2ccc(N3CCOCC3)cc2)c(C)o1 | – | 11.2 µM (active)
COc1ccc(C(=O)/C=C/Nc2ccccn2)cc1 | – | 11.2 µM (active)
CC1(OC(=O)CCc2ccccc2)C(=O)C=C2C=C(c3ccc(C#N)cc3)N(CCc3ccccn3)C=C2C1=O (stereo unspecified) | -6.83% [at 7.66 µM] | –
C=CCN1C=C2C(=O)C(C)(OC(=O)CCc3ccccc3)C(=O)C=C2C=C1c1ccc(C#N)cc1 (stereo unspecified) | -4.17% [at 7.66 µM] | –
CC(=NCc1ccco1)C1=C(O)c2ccccc2C1=O | -1.04% | –
COC(=O)C/C=C/[C@@H](C)[C@H](NC(=O)OCC(Cl)(Cl)Cl)c1ccccc1 | -1.07% | –
COC(=O)C(C(=O)OC)[C@@H](NC=O)c1ccccc1 | 0.0948% | –
COc1ccc(N=Cc2c(O)[nH]c3ccccc23)cc1OC | -4.22% | –
CCn1c(/C=N/NC(=O)c2ccc(OC)cc2)nc2ccccc21 | -1.47% | –
COc1cc(OC)c2c(-c3cccc(-c4cccc(N)c4)c3)cc(=O)oc2c1 | -2.14% [at 39.9 µM] | –
CCc1ccc(/C=C2\SC(N3CCOCC3)=NC2=O)cc1 | 0.0153% | –
CC1(OC(=O)c2ccc(Cl)nc2)C(=O)Cc2cc(-c3ccsc3)ncc2C1=O (stereo unspecified) | -0.318% [at 7.66 µM] | –
CCCCC/C=C\C/C=C\CCCCCCCCCC(N)=O | -0.518% | –
C=CC(C1=CC(=O)C=CC1=O)c1ccc(O)cc1 (stereo unspecified) | 0.217% | –
C=C/C1=C/Cc2ccccc2[C@H](C[N+](=O)[O-])C(C(=O)OC)(C(=O)OC)C1 | -0.469% | –
COc1ccc(C(=O)Nc2ccc3c(c2)OCO3)cc1OC | – | 12.6 µM (active)
CC1(C)O[C@@H]2C[C@@H]3[C@H]4C[C@@H](F)C5=CC(=O)C=C[C@]5(C)[C@@]4(F)[C@@H](O)C[C@]3(C)[C@]2(C(=O)CO)O1 | 2.2% [at 39.9 µM] | –
Cc1ccc(N2CCN(C3=NC(=O)/C(=C\c4cccs4)S3)CC2)cc1 | 6.68% | –
C[C@H]1Cc2c(-c3ccccc3)nc3c(c2CO1)CN(S(=O)(=O)c1ccc(Cl)c2nonc12)CC3 | -6.5% [at 7.66 µM] | –

SMILES | activity change, negative = inhibition | Potency
Cc1occc1C(=O)Nc1cccc(Cn2cccn2)c1 | -12.9% | –
Cc1ccc(-c2cccc([C@H]3[C@@H]4C=CC[C@@H](C)[C@@H]4C(=O)N3Cc3ccccc3)c2)cc1 | 2.21% [at 39.9 µM] | –
CCCCCCCC/C=C\CCCCCCCC(=O)OC[C@H](CO)OC(C)=O | 2.45% | –
C#CCCOC(=O)N1C2=NC(C(=O)OC)=C(C(=O)OC)[C@@H]3N(C)c4ccc(OC)cc4[C@]23C[C@H]1C(=O)OC | -8.5% [at 7.66 µM] | –
O=C1CCC[C@@H]2CC(N3CCCCC3)C[C@@H]3CCN1[C@H]23 (stereo partly specified) | 3.14% [at 39.9 µM] | –
Cc1occc1C(=O)Nc1nnc(C2CCCCC2)s1 | -4.54% | –
O=C(O)C[C@@H]1NC(=O)[C@H](Cc2ccccc2)NC1=O | -1.56% | –
COc1ccc(-c2nc3c(c4c2C[C@H](c2ccccc2)OC4)CN(C(=O)c2ccco2)CC3)c(C)c1 | -7.1% [at 7.66 µM] | –
Nc1ncc(-c2cc3ccccc3oc2=O)s1 | – | 11.2 µM (active)
C=CCC1CCC(=O)N2CCCC12 (stereo unspecified) | 1.99% [at 39.9 µM] | –
O=C1C=C(c2ccccc2)CCC1 | -0.266% | –
COc1ccc(C(=O)Nc2ccccc2C(=O)N/N=C/c2ccccc2OC)cc1 | – | 6.31 µM (active)
COC(=O)CCCC1=CC2=CC(=O)C(C)(OC(=O)c3cccs3)C(=O)C2=CN1CC1CC1 (stereo unspecified) | -3.89% [at 7.66 µM] | –
CCCCC/C=C\C/C=C\CCCCCCCCCC(=O)O | 1.05% | –
COC(=O)CC1c2ccccc2C(Cc2ccc(OC)cc2)=C(C)N1C(=O)OC (stereo unspecified) | -5.96% [at 7.66 µM] | –
COC(=O)CCCC1=CC2=C(c3ccccc3)C(=O)C(C)(OC(=O)C3CCCC3)C(=O)C2=CN1c1ccc(OC)cc1 (stereo unspecified) | -10.4% [at 7.66 µM] | –
O=c1c2ccccc2nc2n1C1(CCCCC1)Cc1ccccc1-2 | -4.12% | –
C[C@@H]1C(c2ccc(F)cc2)=NN(c2ccc(Br)cc2)[C@H]1C(=O)N1CCOC1=O | 0.81% [at 39.9 µM] | –
O=C(O)CCC(=O)O | 0.673% [at 39.9 µM] | –
